Data reported in PubChem BioAssay (NCATS).
Results filed as inconclusive are left out. A number with no mark means an inactive call. Activity calls are given as the source filed them. Calls come from the whole dose curve; as a rule, active = well fitted cell-killing curve with a large enough effect; inconclusive = small, poorly fitted or top-dose-only effect, or effect the other way; inactive = no such curve, though single readings can be large or run the other way.

Test: Quantitative High-Throughput drug screen in 47 multiple myeloma cell lines against the NCATS MIPE library collection: KMS34_JCRB cell viability assay (AID 1918985); note: nearly all actives have a fitted effect of over 40% in size;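 for viability, percent of control: 100% = DMSO-only wells and 0% = media-only wells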
Details: KMS34 myeloma viability, CellTiter-Glo ATP luminescence, 48 h; series mostly up to 45.8 µM; viability, percent of control: at the top concentration
Method in brief: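 Inhibition of viability over 48 h was scored by ATP content (CellTiter-Glo) in 500-cell wells. Zero and full viability were defined by media-only and DMSO-only wells.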
Potency is the fitted concentration of half-maximal effect.

Row | SMILES | viability, percent of control | Potency
1 | CN(C)c1nc(N(C)C)nc(N(C)C)n1 | 112% | 
2 | CN1C(C(=O)Nc2ccccn2)=C(O)c2ccccc2S1(=O)=O | 96% | 
3 | CC1COc2c(N3CCN(C)CC3)c(F)cc3c(=O)c(C(=O)O)cn1c23 (stereo not given) | 115% | 
4 | CN(CCOc1ccc(NS(C)(=O)=O)cc1)CCc1ccc(NS(C)(=O)=O)cc1 | 107% | 
5 | CCCNCC(O)COc1ccccc1C(=O)CCc1ccccc1 (stereo not given) | 101% | 
6 | O=C(c1ccc(F)cc1)C1CCN(CCn2c(=O)[nH]c3ccccc3c2=O)CC1 | 141% | 
7 | Cc1cc(C(C)(C)C)cc(C)c1CC1=NCCN1 | 94.8% | 
8 | CC(COc1ccccc1)N(CCCl)Cc1ccccc1 (stereo not given) | 86.9% | 
9 | CCN1CCCC1CNC(=O)c1cc(S(=O)(=O)CC)c(N)cc1OC (stereo not given) | 94.6% | 
10 | NS(=O)(=O)c1cc2c(cc1Cl)NCNS2(=O)=O | 105% | 
11 | O=C(C1CCCCC1)N1CC(=O)N2CCc3ccccc3C2C1 (stereo not given) | 93.7% | 
12 | O=C1N(c2ccccc2)c2ccccc2C1(Cc1ccncc1)Cc1ccncc1 | 132% | 
13 | COc1cc2nc(N3CCN(C(=O)C4COc5ccccc5O4)CC3)nc(N)c2cc1OC (stereo not given) | 104% | 
14 | NC(CO)C(=O)NNCc1ccc(O)c(O)c1O (stereo not given) |  | 26.4 µM (active)
15 | CC(C)(C)C(=O)Oc1ccc(S(=O)(=O)Nc2ccccc2C(=O)NCC(=O)O)cc1 | 117% | 
